ATXN viability = Viability Counterscreen for Primary qHTS for Inhibitors of ATXN expression | S2 cells (HEK-293 line with an ATXN2-luciferase reporter) viability, CellTiter-Fluor protease fluorescence, 24 h | AID 651635, 2014 | 400,000 compounds, 0.49% hits | Potency, µM (top dose mostly 56.7 µM), usual class: cytotoxic; further: nearly all actives have a fitted effect of over 40% in size
Anesthetic bind = qHTS Assay for Identification of Novel General Anesthetics; Ferritin light chain (Equus caballus), P02791; apoferritin/1-aminoanthracene competitive binding, fluorescence; Potency, µM (doses to about 77.5 µM), inactives show at the highest dose activity change, negative = displacement, most hits filed as inhibitors; 350,000 compounds, 0.074% hits; AID 485281, 2010; further: on the % scale 0 is the no-effect control and ±100 the full control effect; nearly all actives have a fitted effect of over 20% in size
Target sequence (P02791 2-175 limits assumed): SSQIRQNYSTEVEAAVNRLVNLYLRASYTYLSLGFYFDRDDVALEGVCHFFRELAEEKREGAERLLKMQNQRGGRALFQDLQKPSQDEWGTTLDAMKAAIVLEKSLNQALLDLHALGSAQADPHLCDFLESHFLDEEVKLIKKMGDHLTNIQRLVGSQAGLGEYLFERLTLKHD
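Apoferritin-based anesthetic binding model; compound displacement of fluorescent 1-AMA measured as endpoint fluorescence after 10 minutes at room temperature, scaled to free-ligand and complex controls.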
HepG2 viability = qHTS for Inhibitors of TGF-b: Cytotox Counterscreen; Potency, µM (series often up to 46.1 µM), without a hit: top-dose activity change, negative = cytotoxicity, hits mostly cytotoxic; 410,000 compounds, 0.76% hits; HepG2 CAGA-GFP viability, ATP luminescence, 18 h
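CellTiter-Glo luminescence gave cytotoxicity after 18 hours at 37 degrees C. The cells were HepG2 CAGA-GFP in 1% FBS DMEM, stimulated with 500 pg/mL TGF-beta after compound addition. %Activity was normalised to no-cell wells (complete cell-killing) and DMSO (no toxicity), and curves were fitted and classified.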
ATXN2 expr inh = Primary qHTS for Inhibitors of ATXN expression; 360,000 compounds, 0.72% hits; Potency, µM (doses to about 57 µM), without a hit: top-dose activity change, negative = inhibition, usual class: inhibitors; AID 1745845, 2022; HEK-293 ATXN2-luciferase reporter, luminescence, 24 h; further: on the % scale 0 is the no-effect control and ±100 the full control effect; nearly all actives have a fitted effect of over 55% in size
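qHTS (up to 57 uM final) was run with 24 h compound exposure of reporter cells at 37 °C. Each well was multiplexed: SteadyGlo luminescence measured ATXN2-luciferase expression after a fluorogenic Gly-Phe-AFC viability readout (25 uM final).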
TGFb inhibitor = qHTS for Inhibitors of TGF-b | HepG2 CAGA-GFP TGF-b/SMAD3 reporter, GFP fluorescence, 18 h; TGF-beta stimulated, 500 pg/mL final | Potency, µM (highest dose often 46.1 µM), for inactives: top-dose activity, negative = inhibition, most hits filed as inhibitors | 410,000 compounds, 1.2% hits | AID 588855, 2011; further: on the % scale 0 is the no-effect control and ±100 the full control effect; nearly all actives have a fitted effect of over 65% in size
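Inhibition of TGF-beta-driven CAGA-GFP reporter expression in HEPG2 cells is measured by cellular GFP fluorescence after 18 h stimulation with 500 pg/mL recombinant TGF-beta in 1% FBS medium at 37 degrees C.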
* hit, by the source's call; i = inactive; ? = inconclusive; . = no result shown; ! = a repeat was not active; [ ] = dose if it differs, or a comment. Rows were chosen to be rich in hits. Some 2.4% of all compounds tested hit in one or more screens of this group. The call rests on the fitted dose curve; in most records, active means well fitted curve in the direction sought with a large enough effect; inconclusive means small, poorly fitted or top-dose-only effect, or another doubt; inactive means no such curve, though single readings can be large; an effect the other way counts as inactive or inconclusive. Potency means the concentration at half of the fitted maximal effect.

SMILES | ATXN viability | Anesthetic bind | HepG2 viability | ATXN2 expr inh | TGFb inhibitor
c1ccc(-c2noc(-c3ccno3)n2)nc1 | i | -2.3% | 7.9% | . | 7.9%
Cc1ccnc(NC(=O)c2ccc([N+](=O)[O-])s2)c1 | i | -6.4% | -103.8% | -33.0% | 12.6µM*
CC(C)C[C@H]1CNC(=S)N1CC1CCCN1C[C@H](CC(C)C)N1C[C@H](Cc2ccc(O)cc2)N(CC2CCCCCC2)C1=S (stereo partly drawn) | ? | . | -54.2% | ? | ?
CCOC(=O)C1=C(C)N=C2c3ccccc3C(=O)C2C1c1ccc(Cl)cc1 (stereo not drawn) | i | ? | -62.6% | -10.6% | ?
COc1ccc(C)cc1NC(=O)NCCn1nnc2cc(S(=O)(=O)N(C)C)ccc21 | i | -5.1% | 7.5% | 2.5% | -27.0%
O=C(Nc1nc(-c2cccs2)cs1)c1ccc([N+](=O)[O-])o1 | ? | . | 11.2µM* | -23.5% | ?
CC(=O)OC[C@H]1O[C@@H](O/N=C(\C)CCN2CCCc3nc(C)c(C)cc32)[C@H](OC(C)=O)[C@@H](OC(C)=O)[C@H]1OC(C)=O | . | 5.8%[15.3 µM] | . | . | .
Cc1ccnc(Nc2nc(-c3ccc(O)cc3O)cs2)c1 | ? | -2.2% | 11.2µM* | -33.5% | 11.2µM*
C[C@H](CO)N1C[C@H](C)[C@@H](CN(C)C(=O)Nc2ccc(C(F)(F)F)cc2)Oc2c(NC(=O)C3CCCCC3)cccc2C1=O | ? | . | -23.8% | -21.2% | ?
CC1(C(=O)Nc2ccc3c(c2)OCO3)CCN1C(=O)CCc1ccc(Cl)cc1Cl (stereo not drawn) | 28.2µM* | . | -18.2% | -7.2% | -2.8%
COc1ccc2[nH]c3c(N4CCN(Cc5ccc6c(c5)OCO6)CC4)ncnc3c2c1 | ? | 152.9% | -43.8% | 28.2µM* | ?
COc1ccc(CCNC(=O)c2cnn3c2NC(=C2CC2)C=C3C(F)F)cc1OC | . | . | -48.9% | . | 19.8%
O=C(Nc1nc2ccc(F)cc2s1)c1nc(S(=O)(=O)Cc2ccccc2F)ncc1Cl | 11.2µM* | ? | 7.08µM* | 25.1µM* | 6.31µM*
CC(C)c1nc(CN(C)C(=O)N[C@H](C(=O)N[C@@H](Cc2ccccc2)C[C@H](O)[C@H](Cc2ccccc2)NC(=O)OCc2cncs2)C(C)C)cs1 | ? | ? | . | 27.3µM*! | .
COc1ccc(/C=N/NC(=O)c2nc(-c3ccccc3)n(-c3ccccc3)n2)c(O)c1 | i | 3.5% | -5.2% | 3.98µM* | 0.0%
COc1ccc(C(=O)NCCN2Cc3ccccc3OC(c3ccsc3)C2)c(OC)n1 (stereo not drawn) | i | . | . | . | .
Cc1ccc(S(=O)(=O)/N=C2\C=C(NS(=O)(=O)c3ccccc3)C(=O)c3ccccc32)c(C)c1 | i | . | 9.5% | -4.0% | 6.2%
COC(=O)c1cc(=O)nc(NN=Cc2ccco2)s1 | ? | . | 25.7% | 11.9% | 3.0%
O=c1cc(-c2ccccc2)oc2cc(O)c(O)cc12 | . | 74.6% | . | . | .
NNC(=S)NC1CCCCCCCCCCC1 | i | ? | 8.91µM* | . | 10µM*
O=C(Nc1cc(Cl)ccc1O)C1CC(c2c(F)cccc2Cl)=NO1 (stereo not drawn) | i | ? | 0.5% | -3.4% | -27.4%
CCOc1ccc(N=C/C=C/c2ccccc2)c(O)c1 | ? | 88.0% | -120.8% | . | 14.1µM*
O=C(CSc1nnnn1C1CC1)N1CCN(c2cccc(Cl)c2)CC1 | i | . | -20.3% | -31.2% | -22.1%
O=S(=O)(c1ccc(Br)cc1)c1nnn2c1nc(NCc1ccc3c(c1)OCO3)c1sccc12 | . | -6.2% | -8.1% | . | 35.5%
C[C@H]1O[C@H](O[C@H]2[C@H](O)[C@@H](O)[C@@H](O[C@H]3[C@H](O)[C@@H](O)[C@H](O)O[C@@H]3CO)O[C@@H]2CO)[C@H](O)[C@@H](O)[C@@H]1N[C@H]1C=C(CO)[C@@H](O)[C@H](O)[C@H]1O | i | . | . | 1.7% | .
SMILES | ATXN viability | Anesthetic bind | HepG2 viability | ATXN2 expr inh | TGFb inhibitor
Cc1ccc(-c2cn(-c3cccc(Cl)c3)c(S(=O)(=O)CC(=O)Nc3cccc(C)c3)n2)cc1 | ? | -21.4% | -27.8% | -18.1% | ?
CCOc1ccccc1NC(=O)c1nc(S(=O)(=O)Cc2cccc(C)c2)ncc1Cl | 31.6µM*! | -8.6% | -21.2% | -11.5% | ?
CCOc1cc(/C=N/O)ccc1OCc1ccc(F)cc1 | i | 2.5% | -41.1% | 23.7% | -16.6%
COc1cc(/C=C/C(=O)Nc2ccc(S(=O)(=O)Nc3onc(C)c3C)cc2)cc(OC)c1OC | . | . | 1.7% | . | 2.5%
CCN(CCO)C(=O)c1cnn(-c2ncc3c(n2)-c2ccccc2CCC3)c1C1CC1 | i | . | . | . | .
Nc1c(C(=O)c2ccccc2)sc(Nc2ccc(Cl)c(Cl)c2)c1C(=O)Nc1ccccc1 | . | -15.2% | 7.94µM* | ? | ?
CCOC(=O)C1CCN(Cc2ccc(O)c3ncccc23)CC1 | ? | -14.9% | 7.94µM* | -36.8% | ?
CCOc1ccc(/C=N/NC(=O)C(=O)N2CCCCCC2)c2ccccc12 | ? | -10.9% | -56.2% | ? | 7.94µM*
NC(N)=N/N=C/c1ccc(OCc2ccccc2Cl)cc1 | 28.2µM* | ? | -96.1% | 14.1µM* | ?
CSc1ccc(/C=C/c2nc3ccccc3n2S(=O)(=O)c2cccc(Cl)c2)cc1 | i | 95.9% | -95.8% | ? | -5.7%
COc1cc(N(C)C)c(OC)cc1C=C1C=CC=C1 | . | . | -33.9% | . | ?
Cc1cc(-c2ccc(N3CCOCC3)cc2)nc2ccccc12 | i | 5.0% | -12.6% | 75.6% | 5.5%
Cc1cc(Cl)ccc1NC(=S)NCCCO | i | -6.0% | 1.0% | 8.2% | 0.6%
O=S(=O)(c1ccc(-c2csc(=Nc3ccc(F)cc3)n2CCCCCCO)cc1)N1CCCC1 | ? | 161.0% | -12.0% | 31.6µM* | ?
C/C(=N\O)[C@@H](C)NCC(C)(C)CN[C@H](C)/C(C)=N/O | i | . | . | -11.1% | .
CCCC[C@@H](CNC)NC[C@H](NCCCCC1CCCCC1)C(C)C | ? | -14.4% | -99.3% | 25.1µM* | ?
COc1ccc(/C=N/NC(=O)c2ccn[nH]2)cc1COc1ccc(Cl)cc1Cl | i | ? | -41.0% | -4.7% | 14.1µM*
CCOC(=O)c1ccc(N2C(=O)c3[nH]nc(-c4ccc(OC)cc4)c3C2c2cccc(O)c2)cc1 (stereo not drawn) | . | -21.7% | 10µM* | ? | 15.8µM*
Cc1ccc(N(Cc2ccccc2)C(=O)CSC(C)C(=O)Nc2cc(C)on2)cc1 (stereo not drawn) | i | . | -72.3% | . | -43.0%
CC(C)=CCOc1ccc([C@@H]2COc3c(ccc4c3C=CC(C)(C)O4)C2)c(O)c1 | 25.1µM* | . | 14.1µM* | ? | 12.6µM*
CCC(=O)C1=C(c2ccc(Cl)cc2)N(C(=O)CC)n2c(C)nnc2S1 | . | -9.5% | -28.5% | . | 6.31µM*
CCOc1ccccc1NC(=O)CCCc1nc2ccccc2c(=O)[nH]1 | i | -8.8% | -47.4% | 20µM* | -10.1%
COc1ccc(NC(=O)c2noc3c2CCC3)cc1 | i | -17.7% | -37.1% | -16.0% | 2.2%
CC[n+]1ccc(/C=C/c2ccc(N(C)C)cc2)c2ccccc21 | 8.91µM* | ? | -40.9% | ? | 6.31µM*
